Test results from PubChem BioAssay (EPA / NIEHS).
Where “and” joins values, the source holds several entries; their conditions need not be identical. Identical values can stand only once. More than one record can exist for a structure, and the calls need not agree. Calls of active or inactive are those of the source. The calls were made as follows: active = hit-call score of the fitted dose curve at least 0.9, where 1 is the maximum; inactive = score below 0.9.

Assay: BSK_BT_Bcell_Proliferation: Viability Assessment in the BioMAP Diversity Plus: BT Assay for B cell Proliferation (AID 2284227)
Settings: primary human B cells with PBMC
Experimental: BSK_BT is a cell-based, multiplexed-readout assay that uses B cell and peripheral blood mononuclear cells, a human vascular primary cell co-culture, with measurements taken at 24 hours after chemical dosing in a microplate: 96-well plate.BSK_BT_Bcell_Proliferation is an assay component measured in the BSK_BT assay. It measures protein content, a form of viability reporter, as detected with absorbance signals by Sulforhodamine staining technology.Data from the assay component BSK_BT_Bcell_Proliferation was analyzed at the endpoint, BSK_BT_Bcell_Proliferation, in the positive analysis fitting direction relative to DMSO as the negative control and baseline of activity. Using a type of viability reporter, gain or loss-of-signal activity can be used to understand cellular changes in viability. To generalize the intended target to other relatable targets, this assay endpoint is annotated to the 'cell cycle' intended target family, where the subfamily is 'proliferation'.
The levels of cell surface (or secreted, indicated by the prefix "s") biomarker endpoints were measured by ELISA. Overt cytotoxicity to cells in confluent adherent cultures (all systems other than the BT system) was assessed by measuring total protein levels using sulforhodamine B (SRB) staining in parallel cultures at the time of biomarker measurements, indicated as SRB endpoints. For proliferation assays for adherent cell types, individual cell types are cultured at sub-confluence and relative cell numbers quantified by SRB staining at time points optimized for each system (48 h: 3C and CASM3C systems; 72 h: BT and HDF3CGF systems; 96 h: SAg system). SRB was performed by staining cells with 0.1% SRB after fixation with 10% TCA and reading wells at 560 nm.Viability and proliferation of PBMC (T cells) was quantified by Alamar Blue reduction for the SAg and BT systems. For PBMC viability (referred to as PBMC Cytotoxicity within the assay endpoint names), cells were plated (75,000/well in a 96-well plate) and then chemical samples added for 1 h before addition of activators, SEB and TSST-1 (20 ng/mL final concentration each). Cells were incubated for 90 h. Then, Alamar Blue (20 uL/well) (Invitrogen, Cat DAL1100) was added for 6 h, and the plates were read with a fluorescence microplate reader at 546/580 nm (excitation/emission). For PBMC proliferation, cells were plated and activated as above but incubated for only 16 h prior to addition of Alamar Blue. Plates were read after 6 h.
For COP(=O)(O)OC, the outcome was “inactive”. In the case of COC(=O)C(F)(F)C(F)(F)OC(F)(C(F)(F)F)C(F)(F)OC(F)=C(F)F (stereo not given), the outcome is reported as “inactive”. In the case of O=c1ssc(Cl)c1Cl, the AC50 is reported as 6.31 µM (active). With O=P(OCC(Br)CBr)(OCC(Br)CBr)OCC(Br)CBr (stereo not given) the AC50 was 23.9 µM (active). In the case of FC(F)(F)C(F)(C(F)(F)F)C(F)(F)C(F)(F)CC1CO1 (stereo not given), the outcome is reported as “inactive”. With Cc1ccc2c(c1N)C(=O)c1ccccc1C2=O the outcome was “inactive”. In the case of CC(O)C(F)(F)C(F)(F)F (stereo not given), the outcome is reported as “inactive”. In the case of CC(C)(C)c1ccccc1OP(=O)(Oc1ccccc1)Oc1ccccc1, the AC50 is reported as 28.6 µM (active). With CCCCC(CC)COP(=O)(Oc1ccccc1)Oc1ccccc1 (stereo not given) the AC50 was 31.3 µM (active). In the case of OCC(F)(F)OC(F)(F)C(F)(F)OC(F)(F)C(F)(F)OC(F)(F)F, the AC50 is reported as 22.6 µM (active) and 52.7 µM (active). For CCOP(=S)(S)OCC, the outcome was “inactive”. With CC(C)Nc1ccc(Nc2ccccc2)cc1 the AC50 was 2.3 µM (active). For O=S1(=O)OCC2C(CO1)C1(Cl)C(Cl)=C(Cl)C2(Cl)C1(Cl)Cl (stereo not given), the AC50 was 25.9 µM (active). With CCOP(=S)(OCC)SCn1nnc2ccccc2c1=O the outcome was “inactive”. With Cc1c([N+](=O)[O-])cc2c(c1[N+](=O)[O-])C(C)(C)CC2(C)C the AC50 was 20 µM (active). For C=CC(=O)OCC(CC)(COC(=O)C=C)COC(=O)C=C, the AC50 was 2.36 µM (active). For O=C(O)C(F)(F)C(F)(F)C(=O)O, the outcome was “inactive”. For O=C(O)C(F)(OC(F)(F)C(F)(F)C(F)(F)F)C(F)(F)F (stereo not given), the outcome was “inactive” and the AC50 was 220 nM (active) and 291 nM (active). With Nc1ccc([N+](=O)[O-])cc1Cl the outcome was “inactive”. For C=CC(=O)OCC(F)(F)C(F)F, the AC50 was 22.3 µM (active) and 36.2 µM (active). With ClC(Cl)=C(c1ccc(Cl)cc1)c1ccccc1Cl the AC50 was 34.4 µM (active). For CC(Cl)CN(C)C (stereo not given), the outcome was “inactive”. In the case of O=S(=O)(F)C(F)(F)C(F)(F)C(F)(F)C(F)(F)C(F)(F)C(F)(F)C(F)(F)C(F)(F)F, the outcome is reported as “inactive”. With CCOP(=S)(OCC)SCS(=O)(=O)CC the outcome was “inactive”. For CCCCC(CC)COC(=O)c1c(Br)c(Br)c(Br)c(Br)c1C(=O)OCC(CC)CCCC (stereo not given), the outcome was “inactive”. With c1ccc2c(c1)sc1ccccc12 the outcome was “inactive”. In the case of O=C(O)C(F)(F)OC(F)(F)C(F)(F)OC(F)(F)F, the outcome is reported as “inactive” and the AC50 is reported as 12.6 µM (active). With OCC(F)(F)OC(F)(F)C(F)(F)OC(F)(F)CO the outcome was “inactive”. In the case of N#Cc1c(-c2ccc(Cl)cc2)[nH]c(C(F)(F)F)c1Br, the AC50 is reported as 2.37 µM (active). In the case of CCOP(=S)(OCC)SCSc1ccc(Cl)cc1, the outcome is reported as “inactive”. For COP(N)(=S)OC, the outcome was “inactive”. With O=C(O)C=CC(F)(C(F)(F)F)C(F)(F)F the outcome was “inactive”. For OCC(F)(F)OC(F)(F)C(F)(F)OC(F)(F)C(F)(F)OC(F)(F)CO, the outcome was “inactive”. With N#Cc1cc([N+](=O)[O-])ccc1N the outcome was “inactive”. For CCOP(=S)(NC(C)C)Oc1ccccc1C(=O)OC(C)C (stereo not given), the outcome was “inactive”. For CCCCOCCOP(=O)(OCCOCCCC)OCCOCCCC, the outcome was “inactive”. In the case of O=C(O)C(F)(F)OC(F)(F)C(F)(F)OC(F)(F)C(=O)O, the outcome is reported as “inactive”. In the case of NC(=O)C(F)(F)C(F)(F)F, the outcome is reported as “inactive”.
